High-throughput results deposited in PubChem BioAssay by Broad Institute.
An excerpt weighted towards active compounds, which were near 3.1% of everything screened.
dFosB act-1 – mouse delta FosB homodimer activation. purified delta FosB, TAMRA-CDK5 oligo fluorescence polarization; percent of positive-control signal above neutral wells. activation, % at 25 µM. actives 0.99% (n = 340,000);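 active means mean activation above about 17%, with every replicate also reaching it, limit read from the data, passing the limit was not always enough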
Target sequence (P13346 whole entry, looked up): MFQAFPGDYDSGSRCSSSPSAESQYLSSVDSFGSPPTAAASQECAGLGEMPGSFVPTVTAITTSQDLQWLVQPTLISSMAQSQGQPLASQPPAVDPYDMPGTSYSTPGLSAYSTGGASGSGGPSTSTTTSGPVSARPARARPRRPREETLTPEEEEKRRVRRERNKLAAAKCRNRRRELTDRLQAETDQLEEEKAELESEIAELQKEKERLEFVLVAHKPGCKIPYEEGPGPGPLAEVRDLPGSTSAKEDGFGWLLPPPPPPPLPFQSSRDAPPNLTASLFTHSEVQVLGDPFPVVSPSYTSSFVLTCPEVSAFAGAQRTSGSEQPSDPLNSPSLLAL
RAD52 inh – blocks human RAD52 DNA annealing. P43351. recombinant RAD52 DNA annealing, FRET fluorescence. inhibition, % at 18.7 µM. actives 0.46% (n = 360,000). AID 651710;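 active means every replicate showing at least 50% inhibition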
INS-1E GSIS act – GLuc luminescence reporter in INS-1E cells, primary screen for activators of glucose-dependent secretion of insulin. INS-1E GLuc reporter insulin secretion, 2-3 h. activation, % at 16.6 µM. actives 0.61% (n = 370,000);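 active means lowest replicate activation of at least 40%, so every replicate reaches that level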;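 further: 0% = median of neutral control wells and 100% = median of IBMX positive control wells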
RAD54 inh – blocks human RAD54 Holliday junction branch migration. Q92698. actives 0.14% (n = 360,000). FAM/BHQ fluorescence. inhibition, % at 10.4 µM. AID 602329;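 active means mean normalized replicate activity at least 40 and at least half of replicates scoring 40 or more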;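 further: 0% = median of neutral control wells and 100% = median of positive control wells; inhibitors cause a drop in the FAM fluorescence signal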
MLL AF4-AF9 inh – blocks AF4 peptide binding to human AF9; inhibition, % at 10 µM; actives 0.47% (n = 350,000); P42568; AlphaScreen, biotin-AF4 peptide binding to FLAG-AF9;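 active means every replicate reaching a set inhibition limit, whatever the replicate mean, cut at about 25% in these data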;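 further: 0% = plate neutral control median and 100% = total signal loss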
DENV2 CPE rescue – DENV2-induced cell death inhibition | DENV2-infected cells, cytopathic effect rescue, plate reader | CPE inhibition, % at 9.99 µM | actives 1.7% (n = 350,000); in the data active means CPE inhibition above about 20%, passing the limit was not always enough; tested in BHK-21 cells;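 further: 0% = median of neutral control wells and 100% = median of positive control wells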
dFosB act-2 – activators of mouse delta FosB homodimer DNA binding | shares compounds with dFosB act-1 | purified delta FosB, TAMRA-CDK5 oligo fluorescence polarization; normalised: neutral wells 0, positive control 100 | activation, % at 24.9 µM | 2,400 tested, under 10 active;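 active means highest replicate activation at or above 34% and every replicate reaching that threshold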;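 further: higher polarization means more probe DNA bound by delta FosB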
The depositor's hits bear a star; ! = not confirmed by another sample.

How did C[C@H](CO)N1C[C@H](C)[C@H](CN(C)C(=O)Nc2ccc3c(c2)OCO3)Oc2c(NC(=O)NC3CCCCC3)cccc2C1=O do in these assays?
RAD52 inh: -6; INS-1E GSIS act: 8; RAD54 inh: -1; MLL AF4-AF9 inh: 5; DENV2 CPE rescue: 10

Results for COc1ccccc1NC(=O)N1CC(=O)N2[C@@H](CO)[C@@H](c3ccc(C#Cc4ccc(F)cc4)cc3)[C@@H]2C1 ?
RAD52 inh: -1; INS-1E GSIS act: -31; MLL AF4-AF9 inh: -1; DENV2 CPE rescue: 2

Results for C=CCn1c(=NC(=O)c2sc3ccccc3c2Cl)sc2cc(S(N)(=O)=O)ccc21 ?
dFosB act-1: -3; RAD54 inh: 3

How did C[C@@H]1CN([C@@H](C)CO)C(=O)c2cccc(NC(=O)Nc3ccc(F)cc3)c2O[C@@H]1CN(C)Cc1ccc(Oc2ccccc2)cc1 do in these assays?
dFosB act-1: 43*; RAD52 inh: 4; INS-1E GSIS act: -4; RAD54 inh: 2; MLL AF4-AF9 inh: 2; DENV2 CPE rescue: 55*!; dFosB act-2: 0

Results for Cc1ccccc1Cn1c(=O)n(-c2ccccc2)c(=O)c2ccc(C(=O)NCc3ccco3)cc21 ?
dFosB act-1: 45*; RAD52 inh: -20; INS-1E GSIS act: -9; RAD54 inh: 1; MLL AF4-AF9 inh: -3; DENV2 CPE rescue: 12; dFosB act-2: 1

What do the screens show for `CCOc1ccc(NC(=O)Cn2cc(C(=O)CC)c3ccccc32)cc1`?
dFosB act-1: 41*; dFosB act-2: 4

How did COc1ccc2c3c([nH]c2c1)[C@@H](CO)N(Cc1ccc(Cl)cc1)CC31CCN(Cc2nccs2)CC1 do in these assays?
RAD52 inh: -42; INS-1E GSIS act: -10; MLL AF4-AF9 inh: 7; DENV2 CPE rescue: -3

Results for COc1ccc(NC(=O)N[C@H]2CC[C@@H](CCNC(=O)CN3CCOCC3)O[C@H]2CO)cc1 ?
RAD52 inh: -11; INS-1E GSIS act: 7; RAD54 inh: 4; MLL AF4-AF9 inh: -5; DENV2 CPE rescue: -3

How did C[C@@H]1CCCCO[C@H](CN(C)CC2CC2)[C@@H](C)CN([C@@H](C)CO)C(=O)c2cc(NS(=O)(=O)c3ccc(F)cc3)ccc2O1 do in these assays?
RAD52 inh: 30; INS-1E GSIS act: 1; RAD54 inh: 4; MLL AF4-AF9 inh: 5; DENV2 CPE rescue: 5

Results for COc1ccc(NC(=O)N(C)C[C@@H]2Oc3ccc(NC(=O)Nc4ccc5c(c4)OCO5)cc3C(=O)N([C@@H](C)CO)C[C@@H]2C)cc1 ?
RAD52 inh: 10; INS-1E GSIS act: -7; RAD54 inh: 2; MLL AF4-AF9 inh: 3; DENV2 CPE rescue: 6

How did O=C(Nc1nc(-c2ccc3ccccc3c2)cs1)c1ccc(N2C(=O)CCC2=O)cc1 do in these assays?
dFosB act-1: 45*; RAD52 inh: -46; INS-1E GSIS act: -1; RAD54 inh: -3; MLL AF4-AF9 inh: -6; DENV2 CPE rescue: -4; dFosB act-2: -2

What do the screens show for `CCOc1ccc(NC(=O)NNC(=O)c2cc3ccccc3cc2O)cc1`?
dFosB act-1: 39*; RAD52 inh: -40; INS-1E GSIS act: 1; RAD54 inh: -3; MLL AF4-AF9 inh: -2; DENV2 CPE rescue: 2; dFosB act-2: 0

How did Cc1cc(N2CCN(c3nc(-c4ccc([N+](=O)[O-])cc4)cs3)CC2)c2ccccc2n1 do in these assays?
dFosB act-1: 26*; RAD52 inh: -17; INS-1E GSIS act: 10; MLL AF4-AF9 inh: 0; DENV2 CPE rescue: 0; dFosB act-2: -2

Results for CO[C@@H]1CN(C)C(=O)c2ccc(NC(C)=O)cc2OC[C@@H](C)N(C(=O)c2ccccc2F)C[C@@H]1C ?
INS-1E GSIS act: -2; RAD54 inh: -3

How did C[C@@H]1CCCCO[C@@H](CN(C)CC2CC2)[C@@H](C)CN([C@H](C)CO)C(=O)c2cc(NC(=O)Nc3ccc(C(F)(F)F)cc3)ccc2O1 do in these assays?
INS-1E GSIS act: 2; RAD54 inh: -3; DENV2 CPE rescue: inconclusive

How did COc1ccccc1OCC(=O)N1CCCCCC1 do in these assays?
RAD52 inh: -4; RAD54 inh: -5; MLL AF4-AF9 inh: 1; DENV2 CPE rescue: -6

What do the screens show for `C[C@@H]1CN([C@H](C)CO)C(=O)c2cc(NS(C)(=O)=O)ccc2O[C@@H](C)CCCCO[C@@H]1CN(C)S(=O)(=O)c1ccc(Cl)cc1`?
RAD52 inh: -21; INS-1E GSIS act: -3; RAD54 inh: -6; MLL AF4-AF9 inh: 1; DENV2 CPE rescue: 1

How did Cc1cc(O)c(-c2n[nH]c3c2C(c2cccc(O)c2)N(Cc2cccnc2)C3=O)cc1Cl (stereo not drawn) do in these assays?
dFosB act-1: 23*; RAD54 inh: 2; dFosB act-2: 2

How did Cc1noc(C)c1NC(=O)Nc1ccc2c(c1)C(=O)N([C@H](C)CO)C[C@H](C)[C@H](CN(C)Cc1ccc(Cl)c(Cl)c1)OCCCC[C@@H](C)O2 do in these assays?
RAD52 inh: 10; INS-1E GSIS act: 6; RAD54 inh: -2; MLL AF4-AF9 inh: 1; DENV2 CPE rescue: 35*

What do the screens show for `COc1cc(NC(=O)CSc2nc(C3CC3)nc3ccccc23)cc(OC)c1`?
dFosB act-1: 88*; RAD52 inh: -11; INS-1E GSIS act: -3; RAD54 inh: 2; MLL AF4-AF9 inh: -2; DENV2 CPE rescue: 4; dFosB act-2: 4

How did O=C(CNC(=O)c1cccc(Br)c1)N/N=C/c1ccc2c(c1)OCO2 do in these assays?
dFosB act-1: 18*; RAD52 inh: -13; INS-1E GSIS act: -7; RAD54 inh: -14; MLL AF4-AF9 inh: -1; DENV2 CPE rescue: 0; dFosB act-2: 3

How did C[C@@H]1CN([C@@H](C)CO)C(=O)c2cc(NC(=O)c3ccncc3)ccc2O[C@@H](C)CCCCO[C@H]1CN(C)Cc1ccncc1 do in these assays?
RAD52 inh: -15; INS-1E GSIS act: -1; RAD54 inh: 4; MLL AF4-AF9 inh: -3; DENV2 CPE rescue: 0

Results for CCCN(C)C[C@H]1Oc2ncc(C#CCC(C)C)cc2C(=O)N([C@@H](C)CO)C[C@H]1C ?
RAD52 inh: 10; INS-1E GSIS act: -1; RAD54 inh: -8; MLL AF4-AF9 inh: 0; DENV2 CPE rescue: 12

How did O=C(c1ccccn1)N1C[C@H]2[C@@H](c3ccccc31)[C@H](CO)N2C(=O)Nc1ccccc1Cl do in these assays?
RAD52 inh: -8; INS-1E GSIS act: 13; RAD54 inh: 6; MLL AF4-AF9 inh: -1; DENV2 CPE rescue: 13

What do the screens show for `Cc1nc2ccccc2c(=O)n1-c1ccc(NS(=O)(=O)c2ccc(F)cc2)cc1`?
dFosB act-1: -13; RAD52 inh: -3; INS-1E GSIS act: -15; MLL AF4-AF9 inh: 2; DENV2 CPE rescue: 4
